# PubChem BioAssay (NCI)
# About 83,000 compounds went through this panel and 20% of them were active in at least one assay; those are over-represented in the sample as a whole.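 The test compound was applied at a single concentration to cells in 96-well plates for 48 hours, and percent growth was recorded.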 A number with no mark means an inactive call. Calls of active or inactive are those of the source. The calls were made as follows: active = growth percent below 10; inactive = the rest.
# Tested on: MDA-MB-468 breast
# Test: NCI-60 one-dose screen, 48 h (100 = growth as untreated, 0 = no growth, -100 = all killed)
# Details: 10 µM unless noted
row,Structure (SMILES),growth
1,O=C1/C(=C\c2cccn2Cc2ccc(Cl)cc2)c2ccccc2N1c1c(Cl)cccc1Cl,-27.9% (active)
2,CS(=O)(=O)Nc1cc(-c2cc3ncc(C#N)c(Nc4ccc(Oc5ccccc5)c(Cl)c4)c3s2)cnc1Cl,43.3%
3,Nc1nc(-c2ccccc2)c(CCCOc2ccc(NC(=O)CBr)cc2)c(=O)[nH]1,104%
4,CCOC(=O)c1c(C)nc2c(c1N)/C(=C/c1ccc(OC)cc1)C(=O)N2Cc1ccccc1,66.7%
5,CNc1nc2ncc(-c3c(C)noc3C)cc2n1Cc1ccccc1,34.7%
6,CCC(C)(O)c1ccc(C)cc1 (centres undefined),110%
7,CCCCOc1ccc(/C=C2/SC(N3CCCC3)=NC2=O)cc1,93.1%
8,CC1(C)C(N)=Nc2cc(OCCCN3Cc4ccc(OCCc5cn(CC(=O)N6CCC(CCN7CCCC7)CC6)nn5)cc4C3)c(OCC3CC3)cc21,108%
9,CC(=O)Nc1ccc(/C=N/N2CCCCCC2)cc1,98.6%
10,FC(F)(F)Oc1cccc(-c2cc(NCCCCCCNc3cc(-c4cccc(OC(F)(F)F)c4)nc4ccc(N5CCCC5)cc34)c3cc(N4CCCC4)ccc3n2)c1,-68.1% (active)
11,CS(=O)(=O)Cc1cnc(C2OCCO2)s1,97.7%
12,CS(=O)(=O)c1ccc2c(c1)c1c(n2S(=O)(=O)c2ccc(Cl)cc2)CCCC1,42.3%
13,c1ccc(COCC[P+](c2ccccc2)(c2ccccc2)c2ccccc2)cc1,-10.4% (active)
14,Clc1nc(N2CCC[N+]3(CC2)CC[N+]2(CCCNCC2)CC3)nc(N2CCC[N+]3(CC2)CC[N+]2(CCCNCC2)CC3)n1 (centres undefined),65.8%
15,CN(Cc1cc(Cl)cc(Cl)c1O)Cc1cc(Cl)cc(Cl)c1O,36.5%
16,CCc1ccc(Nc2cc(C)c3ccc(O)cc3n2)cc1,-11.2% (active)
17,CCn1c(C)nc2cc(C(N)=O)ccc21,102%
18,C#Cc1ccccc1NC(=O)c1sc2nc3c(cc2c1N)CCCCCC3,73.5%
19,COc1cc(C2c3cc4c(cc3C(OC(=O)C[n+]3ccccc3)C3COC(=O)C23)OCO4)cc(OC)c1OC (centres undefined),5.13% (active)
20,COc1cc(C2CC(c3ccc(Cl)cc3)=NN2C(C)=O)ccc1Oc1ccnc2cc(Cl)ccc12 (centres undefined),67.4%

row,Structure (SMILES),growth
1,CNC(=O)c1cc(Oc2ccc(NC(=O)c3nc(S(C)(=O)=O)n(C)c3-c3ccc(F)cc3)cc2)ccn1,79.1%
2,c1ccc(-c2c(-c3ccccc3)[n+](Cc3ccc4ccccc4c3)c(-c3ccccc3)n2Cc2ccc3ccccc3c2)cc1,-76.4% (active)
3,O=C(c1ccccc1)c1ccc(Oc2ccc([N+](=O)[O-])cc2[N+](=O)[O-])cc1,5.3% (active)
4,CC/C=C\C[C@H](O)C/C=C1/C(=O)C=C[C@@H]1C/C=C\CCCC(=O)N(C)C,-67.8% (active)
5,O=C1O[C@@H](c2ccccc2Cl)[C@@H]2c3cc4c(cc3CCN12)OCO4,96.2%
6,ClC1=C(Cl)C(Cl)=C(Cl)C1=Cc1ccccc1,-80.7% (active)
7,Cn1c(=O)c2c(nc(NC3=NS(=O)(=O)c4ccccc43)n2CC(=O)N2CCc3ccccc32)n(C)c1=O,102%
8,Cn1cc(-c2nc(-c3c[nH]c4ccncc34)cs2)c2cc(Br)ccc21,-71.8% (active)
9,CC(C)(C)CC(C)(C)NC(=O)Nc1ncccc1OCc1ccccc1,96%
10,COc1ccc(NC(=O)c2c(Nc3ccc(OC)cc3OC)n[nH]c2N)c(OC)c1,82.3%
11,Oc1ccc2c(=S)cc(-c3ccc(Br)cc3)oc2c1O,-2.5% (active)
12,Cc1cc(C)c2c(c1)N(C)c1ncnc(-n3c(C)nc4cc(C)ccc43)c1CC2C (centres undefined),3.92% (active)
13,Cc1nnc(/N=C2\NC(=O)/C(=C/c3ccsc3)S2)s1,110%
14,COc1cc(-c2n/c(=C\c3c(O)[nH]c4cc(Cl)ccc34)cc3c2=Nc2ccccc2-3)cc(OC)c1OC,73.7%
15,CCN(CC)CCOc1nc2ccc(OC)cc2c2c1-c1ccc(OC)cc1C2=O,51.9%
16,Nc1c(C(=O)Nc2ccccn2)sc2nc3c(cc12)CCCCCC3,8.53% (active)
17,CCc1c(C)[nH]c(=O)c(C(N)=O)c1C#N,105%
18,COC(=O)CCCNc1c(-c2c(O)c(O)cc3c(O)c(-c4c(C)cc5c(-c6nc7ccccn7c6NCCCC(=O)OC)c(O)c(O)cc5c4O)c(C)cc23)nc2ccccn12,26.9%
19,COc1ccc(CC(C)=C(c2ccc(OCCN(C)C)cc2)c2ccc(OCCN(C)C)cc2)cc1,68.3%
